The source of these data is PubChem BioAssay (NCATS).

Several values for one entry are separate records, joined by “and”; a condition that tells them apart may be missing. Equal entries are not always repeated. Unmarked numbers belong to inactive results. Results filed as inconclusive are left out. Activity calls are given as the source filed them. Unless noted, the call rests on the fitted dose curve; in most records, active means well fitted curve in the direction sought with a large enough effect; inconclusive means small, poorly fitted or top-dose-only effect, or another doubt; inactive means no such curve, though single readings can be large; an effect the other way counts as inactive or inconclusive.

Test [1] can be described thus: qHTS to identify inhibitors of the type 1 interferon - major histocompatibility complex class I in skeletal muscle: primary screen against the NCATS LOPAC collection (AID 1347405).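 Further: human myoblasts with HiBiT tag on endogenous HLA-B stimulated by IFN-beta; lytic HiBiT luminescence reporting HLA-B protein level; on the % scale 0 is the no-effect control and ±100 the full control effect.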 In short, it runs like this:
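First, engineered myoblasts carrying HLA-B-HiBiT were seeded in medium lacking dexamethasone with 4 ng/ml IFN-beta. After 1 hr, compounds were pinned in (top 46 uM final, 7 points). After 24 hrs at 37 C, luminescence was measured following 10 min lysis.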
(In general: qHTS replaces the single test concentration by a dilution series.)

Test [2] in a line: qHTS to identify inhibitors of the type 1 interferon - major histocompatibility complex class I in skeletal muscle: primary screen against the NCATS Pharmaceutical Collection (AID 1347407).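 Further: luminescence of HiBiT knocked into endogenous HLA-B as interferon-induced MHC class I level; on the % scale 0 is the no-effect control and ±100 the full control effect.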 In short, it runs like this:
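Luminescence from HiBiT-tagged endogenous HLA-B*08:01 served as the read-out of IFN-beta-induced MHC class I in CRISPR-engineered C25cl48 myoblasts. Cells received 4 ng/ml IFN-beta plus compound (high final 46 uM, […]) for 24 h.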

Test [3] in a line: qHTS for inhibitors of adenylyl cyclases using a fission yeast platform: a pilot screen against the NCATS LOPAC library (AID 1347410).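 Further: plate controls were DMSO vehicle for no effect and DPI positive control for full effect.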 Summed up: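 Fission yeast qHTS: CHP2027 cells (AC9-GNAS-PDE4D2, fbp1-GFP), 5x10^6 cells/mL working density, EMM + His/Lys/Ura; LOPAC at up to 57 µM final; 18 h dark, 30C; GFP by laser cytometry. DPI positive control, DMSO vehicle.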
For test [4], the target named is Protein phosphatase 1D (Homo sapiens) (UniProt O15297). Briefly: RapidFire Mass Spectrometry qHTS Assay for Modulators of WT P53-Induced Phosphatase 1 (WIP1) (AID 1347424).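 Further: series mostly up to about 63 µM; plate controls were DMSO wells for no effect and GSK830371 inhibitor control at 10 µM for full effect.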 In short, it runs like this: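 RapidFire MS readout of dephosphorylated VEPPL-S-QETFS product, with 1 uM isotope-labelled peptide standard. Reaction: 10 nM WIP1, 2 uM phosphopeptide substrate, 5 min, room temperature, after 1 h compound preincubation; stopped with 0.5% formic acid.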

Test [5] has the same target. The test can be described thus: Rhodamine-PBP qHTS Assay for Modulators of WT P53-Induced Phosphatase 1 (WIP1) (AID 1347425). Further: % of control where 0% means no effect. In short, it runs like this: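 WIP1 (5 nM final) was preincubated with compound for 1 hour at room temperature. It then dephosphorylated 10 uM VEPPL-pS-QETFS peptide in Tris-HCl pH 7.5 with 30 mM MgCl2. Released Pi was detected by 10 uM Rh-PBP fluorescence (ex 525/em 598 nm) read at 1-min intervals for 11 min, as delta f1 - f0.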

Test [6] is described as follows: Validation qHTS assay for inhibitors of Activation Induced Cytidine Deaminase (AID): UDG Counterscreen signal (AID 1347427). Further: 0% is about no effect. Summed up:
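Fluorescence at 560 nm excitation, 665 nm emission reports UDG signal after 250 mM NaOH (2x) addition and 30 min. Enzymes (AID 1 uM, UDG 2 U/mL, at 4/3x) preincubated 10 min with compound, then 4 h with 4x 250 nM DJC20/DJC23 substrate at room temperature.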

Test [7] has as its target Single-stranded DNA cytosine deaminase (Homo sapiens) (UniProt Q9GZX7). Briefly: Validation qHTS assay for inhibitors of Activation Induced Cytidine Deaminase (AID): AID signal (AID 1347429). Further: on the % scale 0 is the no-effect control and ±100 the full control effect. In short, it runs like this: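 Steps: dispense AID with UDG; pin-transfer compound up to 114 uM final; add DJC20/DJC23 substrate and hold 4 hr at room temperature; add NaOH, hold 30 min; read FRET signal (540/590 nm).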

Test [8] can be described thus: Primary qHTS for inhibitors of La Crosse Virus (LACV) - induced cell death in SH-SY5Y cells (AID 1508616).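 Further: top concentration of the series differs between compounds; 0% = infected DMSO wells and 100% = uninfected DMSO wells; higher means more rescue of cells from virus-induced death.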 Summed up:
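SH-SY5Y, 6000 cells/well; cpd via pin tool in DMSO; LACV 0.01 MOI; 6 d 37C 5% CO2; ATPLite, 5 min RT; luminescence normalized to ±virus DMSO controls.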

Test [9] deals with Calcium and integrin-binding protein 1 (Homo sapiens) (UniProt Q99828). The test can be described thus: Validation qHTS for Identification of Calcium Integrin Binding protein 1 (CIB1) Competitor (AID 1508618). Further: on the % scale 0 is the no-effect control and ±100 the full control effect. In short, it runs like this: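 Fluorescence polarization with 1 uM CIB1-GST and 100 nM FITC-alphaIIb peptide in HEPES pH 7.4, NaCl, 5 mM CaCl2, Tween20. Compounds at up to 114 uM final, preincubated with protein 15 min; read after 15 min more at RT.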

The target is the same in test [10]. The test can be described thus: Primary qHTS for Identification of Calcium Integrin Binding Protein 1 (CIB1) Competitor (AID 1508620). Summed up:
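Fluorescence polarization competition: GST-tagged CIB1 (1 uM final) preincubated with compound 15 min at room temperature, then FITC-labelled alphaIIb peptide (100 nM final) added. After 15 min at room temperature, polarization read at Ex 480/Em 540.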

The nature of test [11]: Primary qHTS for small molecule stabilizers of the endoplasmic reticulum resident proteome: Secreted ER Calcium Modulated Protein (SERCaMP) assay (AID 1508630). Further: on the % scale 0 is the no-effect control and ±100 the full control effect. Summed up:
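The SH-SY5Y reporter protocol was run at 3 concentrations up to 38.3 uM (primary) or 11 concentrations (follow-up): 16 h compound, 100 nM thapsigargin for 4 h, then extracellular luciferase luminescence.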

Test [12] in a line: A High-Content qHTS Against Drug Library for the Identification of Small Molecules that Inhibit DYT1 Early Onset Primary Dystonia-Associated Cell Pathology (AID 1645839; calls by dose curve; further: series mostly up to about 46 µM). Summed up: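 Cells were seeded and left for 24 h, then dosed with compound alongside tetracycline induction of mutant EGFP-TorsinA. They were incubated for 48 h, fixed in 4% paraformaldehyde, permeabilized and imaged for mislocalization (%pathology) and cell count.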

Test [13] deals with Cytochrome P450 2D6 (Homo sapiens) (UniProt P10635). Briefly: Cytochrome P450 family 2 subfamily D member 6 (CYP2D6) small molecule antagonists: luciferase biochemical (cell-free) qHTS assay (AID 1645840; active means well fitted curve in the direction sought with a large enough effect in the repeat runs; an effect the other way counts as inactive or inconclusive; further: nearly all actives have a fitted effect of over 55% in size; further: potency means the concentration at half of the fitted maximal effect). Summed up: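 P450-Glo CYP2D6 system: proluciferin substrate converted by enzyme to luciferin, read by luminescence proportional to activity. Enzyme-substrate mix with compound 10 min at room temperature, then NADPH regeneration 1 h before detection reagent.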

Test [14] addresses Cytochrome P450 2C9 (Homo sapiens) (UniProt P11712). Briefly: Cytochrome P450 family 2 subfamily C member 9 (CYP2C9) small molecule antagonists: luciferase biochemical (cell-free) qHTS assay (AID 1645842; active means well fitted curve in the direction sought with a large enough effect in the repeat runs; an effect the other way counts as inactive or inconclusive; further: series mostly up to about 57 µM; on the % scale 0 is the no-effect control and ±100 the full control effect; nearly all actives have a fitted effect of over 55% in size). In short, it runs like this:
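P450-Glo CYP2C9 system: proluciferin substrate with enzyme in mix containing 0.4% BSA, 10 min at room temperature, then NADPH regeneration solution added and incubated 1 h at 37C. Detection reagent stopped reaction; luminescence read after 20 min as RLU.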

The target in another test is Papain (Carica papaya) (UniProt P00784). The test can be described thus: Primary qHTS assay for inhibitors of the protease papain (AID 1645873).
Test [15] is described as follows: Primary qHTS for inhibitors of nuclear receptor binding SET domain protein 2 (NSD2) in an isogenic RCH-ACV NSD2 p.E1099K mutant (9B) (AID 1645876). Further: nearly all actives have a fitted effect of over 70% in size. Further: potency means the concentration at half of the fitted maximal effect.
Test [16] in a line: Cell Viability qHTS for small molecule stabilizers of the endoplasmic reticulum resident proteome (AID 1508629). The settings on record: cell viability counter-screen, 100 nM thapsigargin for final 4 h.

Sequence of Protein phosphatase 1D (Homo sapiens) (O15297 whole entry, looked up): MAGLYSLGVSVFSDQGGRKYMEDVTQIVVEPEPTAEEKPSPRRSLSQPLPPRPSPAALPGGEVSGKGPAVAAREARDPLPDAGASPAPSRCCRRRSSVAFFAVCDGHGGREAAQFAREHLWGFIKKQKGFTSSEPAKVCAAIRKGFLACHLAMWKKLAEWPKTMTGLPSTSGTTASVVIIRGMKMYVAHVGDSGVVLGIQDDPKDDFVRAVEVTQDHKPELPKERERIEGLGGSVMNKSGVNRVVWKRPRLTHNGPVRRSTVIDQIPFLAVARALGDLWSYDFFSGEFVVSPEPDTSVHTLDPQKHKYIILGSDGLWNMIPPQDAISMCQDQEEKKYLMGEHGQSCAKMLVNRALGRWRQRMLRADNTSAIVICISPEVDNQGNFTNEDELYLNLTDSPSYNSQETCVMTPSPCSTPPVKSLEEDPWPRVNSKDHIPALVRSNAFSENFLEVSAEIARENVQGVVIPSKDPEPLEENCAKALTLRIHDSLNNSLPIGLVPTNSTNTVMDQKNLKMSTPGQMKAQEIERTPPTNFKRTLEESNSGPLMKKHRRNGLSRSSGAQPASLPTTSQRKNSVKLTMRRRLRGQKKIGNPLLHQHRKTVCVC
Sequence of Calcium and integrin-binding protein 1 (Homo sapiens) (Q99828 whole entry, looked up): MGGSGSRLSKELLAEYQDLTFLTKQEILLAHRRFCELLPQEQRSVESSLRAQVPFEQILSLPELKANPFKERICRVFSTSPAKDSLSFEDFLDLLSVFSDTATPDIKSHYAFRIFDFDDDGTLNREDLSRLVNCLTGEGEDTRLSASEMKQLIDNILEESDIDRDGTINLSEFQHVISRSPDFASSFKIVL
Sequence of Papain (Carica papaya) (P00784 whole entry, looked up, the tested form may be a part): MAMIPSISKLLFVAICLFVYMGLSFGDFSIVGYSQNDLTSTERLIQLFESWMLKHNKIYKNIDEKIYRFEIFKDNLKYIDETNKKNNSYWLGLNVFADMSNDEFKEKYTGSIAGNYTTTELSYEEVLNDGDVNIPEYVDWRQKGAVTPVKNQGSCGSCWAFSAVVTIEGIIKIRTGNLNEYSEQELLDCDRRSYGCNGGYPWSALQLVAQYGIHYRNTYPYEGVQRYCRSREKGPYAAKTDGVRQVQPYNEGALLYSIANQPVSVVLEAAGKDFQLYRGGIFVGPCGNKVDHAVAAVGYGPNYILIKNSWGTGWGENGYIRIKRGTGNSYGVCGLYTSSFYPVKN
Sequence of Cytochrome P450 2D6 (Homo sapiens) (P10635 whole entry, looked up): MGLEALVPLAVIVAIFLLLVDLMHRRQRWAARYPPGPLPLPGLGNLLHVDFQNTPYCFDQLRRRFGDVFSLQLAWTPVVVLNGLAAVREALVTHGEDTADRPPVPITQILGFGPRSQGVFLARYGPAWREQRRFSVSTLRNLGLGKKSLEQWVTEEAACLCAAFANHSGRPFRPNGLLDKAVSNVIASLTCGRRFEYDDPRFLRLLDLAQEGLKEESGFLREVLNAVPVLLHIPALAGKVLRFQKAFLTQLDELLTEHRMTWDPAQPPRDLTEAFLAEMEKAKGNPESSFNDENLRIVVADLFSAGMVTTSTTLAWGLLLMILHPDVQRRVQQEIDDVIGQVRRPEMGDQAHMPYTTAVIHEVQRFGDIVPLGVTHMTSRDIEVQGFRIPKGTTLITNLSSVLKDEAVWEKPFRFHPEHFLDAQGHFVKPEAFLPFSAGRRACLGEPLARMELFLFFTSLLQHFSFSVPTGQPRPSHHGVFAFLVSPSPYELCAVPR
Sequence of Cytochrome P450 2C9 (Homo sapiens) (P11712 whole entry, looked up): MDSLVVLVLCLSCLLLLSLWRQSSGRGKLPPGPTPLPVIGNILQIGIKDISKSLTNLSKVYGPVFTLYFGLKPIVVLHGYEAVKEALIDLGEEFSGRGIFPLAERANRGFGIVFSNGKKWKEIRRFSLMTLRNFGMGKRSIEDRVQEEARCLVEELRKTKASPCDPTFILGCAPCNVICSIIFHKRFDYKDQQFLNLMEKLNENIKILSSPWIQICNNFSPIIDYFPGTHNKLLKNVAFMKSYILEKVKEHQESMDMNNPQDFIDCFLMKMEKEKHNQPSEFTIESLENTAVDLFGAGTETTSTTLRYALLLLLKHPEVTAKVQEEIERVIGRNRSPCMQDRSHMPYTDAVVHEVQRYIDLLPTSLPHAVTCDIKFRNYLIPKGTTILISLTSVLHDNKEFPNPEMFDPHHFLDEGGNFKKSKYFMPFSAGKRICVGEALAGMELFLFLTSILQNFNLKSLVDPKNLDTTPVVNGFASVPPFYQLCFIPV
Sequence of Single-stranded DNA cytosine deaminase (Homo sapiens) (Q9GZX7 whole entry, looked up): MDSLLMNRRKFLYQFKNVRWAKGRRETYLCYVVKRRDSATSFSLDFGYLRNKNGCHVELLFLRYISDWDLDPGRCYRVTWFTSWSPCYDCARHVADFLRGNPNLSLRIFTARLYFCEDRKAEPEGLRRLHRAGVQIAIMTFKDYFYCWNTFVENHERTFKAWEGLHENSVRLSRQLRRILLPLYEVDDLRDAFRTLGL

For `NC(=O)N1c2ccccc2C=Cc2ccccc21`, the Potency result in test [1], in test [2], in test [4], in test [7], in test [8] and in test [10] was “inactive” in each case. For the same molecule, the Potency result (in test [11]; in [12]; in [13]; in test [14]; with Papain (Carica papaya); in test [15]) was “inactive” each time. The call in test [3], in [5], in test [6] and in [9] was inactive.

As to `OCCN1CCN(CCCN2c3ccccc3C=Cc3ccccc32)CC1`, the Potency result in test [1], in test [2], in test [4], in [7], in test [8] and in test [10] was “inactive” in each case. Besides, in test [14], the Potency result is “inactive”. In addition, the molecule was called inactive in test [3], in test [5], in test [6] and in test [9]. Also, in [16], the max response was -5.61%. Also, in [13], the Potency was 13.8 µM (active).

`NC(N)=NC(=O)Cc1c(Cl)cccc1Cl`: the Potency result in [1], in test [2], in [4], in test [7], in test [8] and in test [10] was “inactive” each time. Also, the Potency result (in test [11]; in [12]; in [14]; in the test with Papain (Carica papaya)) was “inactive” each time. Further, the result in test [3], in [5], in test [6] and in [9] was inactive.

Regarding `CCn1cc(C(=O)O)c(=O)c2cc3c(cc21)OCO3`, the Potency result in [1], in test [2], in test [4], in [7], in test [8] and in test [10] was “inactive” in each case. Also, the Potency result in test [11], in test [12], in [13], in test [14] and in test [15] was “inactive” throughout. Moreover, the result in test [3], in [5], in test [6] and in test [9] was inactive.

In the case of `CN(C)CC[C@@H](c1ccc(Br)cc1)c1ccccn1`, the Potency result in test [1], in test [2], in test [4], in test [7], in test [8] and in test [10] was “inactive” in each case. Besides, the Potency result (in [11]; in [14]; in the test with Papain (Carica papaya); in [15]) was “inactive” in each case. Further, the result in test [3], in test [5], in test [6] and in test [9] was inactive. Besides, the Potency in test [13] is 4.9 µM (active).

For `CC(C)COCC(CN(Cc1ccccc1)c1ccccc1)N1CCCC1` (stereo unspecified), the Potency entry in test [1], in test [2], in test [4], in test [7], in test [8] and in test [10] was “inactive” each time. Further, the Potency entry (in test [11]; in the test with Papain (Carica papaya)) was “inactive” in each case. The outcome in test [3], in [5], in [6] and in [9] was inactive. The Potency in test [13] was 0.0347 µM (active); in test [15] it was 2.99 µM (active) and 16.6 µM (active).

As to `Cc1ccc(S(=O)(=O)NC(=O)NN2CCCCCC2)cc1`, the Potency entry in [1], in [2], in test [4], in test [7], in test [8] and in [10] was “inactive” in each case. Also, the Potency result (in [11]; in test [12]; with Papain (Carica papaya); in [15]) was “inactive” in each case. Also, the molecule was classed as inactive in [3], in test [5], in [6] and in test [9].

Turning to `CN(C)C(=O)Oc1ccc[n+](C)c1`, the Potency entry in [1], in test [2], in test [4], in [7], in test [8] and in test [10] was “inactive” each time. Besides, the Potency result (in [11]; in test [13]; in test [14]; with Papain (Carica papaya); in [15]) was “inactive” in each case. Also, the molecule was called inactive in test [3], in test [5], in test [6] and in [9].
